Source: PubChem BioAssay (National Center for Advancing Translational Sciences (NCATS))
Hits are enriched below; roughly 14% of the tested compounds scored in any of these assays.
NS1 inh: qHTS Assay for Inhibitors of Influenza NS1 Protein Function. Potency, µM (top dose mostly 46.1 µM), for the others: top-dose activity, positive = more growth. actives 0.4% (n = 270,000). AID 2326, 2010; calls by dose curve; further: potency means the concentration at half of the fitted maximal effect; actives are rising curves; nearly all actives have a fitted effect of over 50% in size
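A cell-based growth assay was used: compounds that relieve NS1-induced slow growth of budding yeast raise OD600. Assay medium was yeast nitrogen base with ammonium sulphate and -URA supplement, pH 6.0, with 2% galactose.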
FBPA Giardia inh: qHTS Assay for Inhibitors of Fructose-1,6-bisphosphate Aldolase from Giardia Lamblia. purified Giardia FBPA. Potency, µM (highest dose often 59.6 µM), for inactives: top-dose activity, negative = inhibition, hits mostly inhibitors. actives 0.71% (n = 290,000); further: potency means the concentration at half of the fitted maximal effect; on the % scale 0 is the no-effect control and ±100 the full control effect; nearly all actives have a fitted effect of over 55% in size
Target sequence (A8B2U2 whole entry, looked up): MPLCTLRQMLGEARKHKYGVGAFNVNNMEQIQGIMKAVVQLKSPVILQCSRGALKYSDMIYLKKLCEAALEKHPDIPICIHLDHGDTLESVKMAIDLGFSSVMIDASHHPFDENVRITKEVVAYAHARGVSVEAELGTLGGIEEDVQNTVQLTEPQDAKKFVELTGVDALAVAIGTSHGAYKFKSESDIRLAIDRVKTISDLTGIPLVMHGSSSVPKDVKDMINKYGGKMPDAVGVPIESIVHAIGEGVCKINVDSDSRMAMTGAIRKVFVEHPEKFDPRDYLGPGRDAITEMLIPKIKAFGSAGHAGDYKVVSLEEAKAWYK
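Giardia FBPA (40 nM reagent) was preincubated 10 min at RT with compound (up to 57.5 uM final), then substrate plus GAPDH/TPI/NAD/arsenate coupling system with diaphorase/resazurin was added; resorufin fluorescence (525/598 nm) was read after 20 min.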
CHX counter: Cycloheximide Counterscreen for Small Molecule Inhibitors of Shiga Toxin; cell reporter, cycloheximide protein synthesis inhibition counterscreen; max response, %; actives 12% (n = 300,000); in the data active means max response mostly above about 13%, no sharp cut-off; inactive means mostly below about 14%; further: read at 38.3 µM for the half of the compounds with a filed dose; 0% is about no effect
Shiga toxin inh: A qHTS for Small Molecule Inhibitors of Shiga Toxin; AID 2315, 2010; Vero cells, Shiga toxin protein synthesis inhibition reporter; inhibition, % at 38.7 µM; actives 9.2% (n = 290,000); in the data active means inhibition mostly above about 28%, no sharp cut-off; inactive means mostly below about 43%; further: 0% is about no effect
LmPK inh: qHTS Assay for Inhibitors of Leishmania Mexicana Pyruvate Kinase (LmPK). AID 1721, 2009. Q27686. actives 0.37% (n = 290,000). Potency, µM (top dose mostly 57.5 µM), inactives show at the highest dose activity change, negative = inhibition, usual class: inhibitors. purified LmPK, Kinase-Glo ATP luminescence, 1 h; further: potency means the concentration at half of the fitted maximal effect; on the % scale 0 is the no-effect control and ±100 the full control effect
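Purified LmPK (0.1 nM) converted ADP (0.1 mM) to ATP with PEP (0.5 mM) in imidazole buffer pH 7.2 with KCl and MgCl2, 1 h at room temperature. ATP was read by Kinase-Glo luminescence; data normalized to uninhibited and no-enzyme controls.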
* hit, by the source's call; ? = inconclusive; . = no result given; + = active, no number; ! = a repeat was not active; [ ] = remark or other dose. Unless noted, the call rests on the fitted dose curve; in most records, active means well fitted curve in the direction sought with a large enough effect; inconclusive means small, poorly fitted or top-dose-only effect, or another doubt; inactive means no such curve, though single readings can be large; an effect the other way counts as inactive or inconclusive.

SMILES	NS1 inh	FBPA Giardia inh	CHX counter	Shiga toxin inh	LmPK inh
COc1cc(/C=C2\CCC/C(=C\c3ccc(O)c(OC)c3)C2=O)ccc1O	-1%	-7%	42*	76*	3%
COc1ccc(/C=C\c2nc(=O)c3ccccc3o2)cc1	.	13%	60*	135*	-17%
Cc1ccc(C)c(S(=O)(=O)NC(C)C(=O)NCc2ccccn2)c1 (centres undefined)	8%	.	1	-28	-8%
Cc1ccsc1C(=O)NNC(=S)NC1CCCCC1	15%	.	38*	37*	4%
Cc1cc(-c2nc(C)c(-c3nnc(SCC(=O)Nc4ccc(Cl)cc4)n3C)s2)no1	-4%	-3%	-1	-8	4%
O=C(NNC(=O)c1ccccc1Br)c1ccccc1Cl	.	3%	19*	23	-8%
O=C(CN1CCCC1)Nc1ccc(OCc2ccccc2)cc1	2%	0%	27*	27	1%
CCOC(=O)Cc1csc(NC(=O)CSc2nnc(-c3ccncc3)o2)n1	6%	4%	-3	3	1%
Cc1ccc(Cn2cc(C=O)c(-c3ccc(C)cc3)n2)cc1	-16%	-1%	52*	78*	-2%
Cc1cccc(Oc2nc(-c3ccccn3)nc3ccccc23)c1	-50%	7%	34*	63*	4%
CCOc1ccc(C(NC(=O)c2ccco2)c2ccc(OC)c(OC)c2)cc1 (centres undefined)	-6%	15%	-1	-9	1%
Cc1ccc(CSc2nnc(-c3cccnc3)o2)cc1	-53%	5%	12	-1	-4%
COc1ccc(CCNC(=O)Nc2ccccc2[N+](=O)[O-])cc1	-2%	2%	37*	67*	-15%
CC1=CC(C)(C)Nc2ccc(OC(=O)C(C)N3C(=O)c4ccccc4C3=O)cc21 (centres undefined)	30%	-1%	1	-36	7%
O=C(O)CCC(=O)Nc1ccccc1C(=O)NCCc1ccccc1	16%	-1%	45*	73*	-4%
COc1ccccc1-c1nnc(SC/C(O)=C(\C#N)c2nc3ccccc3[nH]2)n1C1CCCCC1	?	?	70	20	-1%
C=CCn1c(SCC(=O)Nc2ccc(N3CCOCC3)cc2)nnc1-c1ccco1	-4%	-11%	2	4	1%
COc1ccc(CCNC(=O)C2CCC(=O)N2CCc2ccccc2)cc1OC (centres undefined)	.	2%	26*	125*	0%
COc1cccc(CN(C)C(=O)CCc2nnc(-c3ccsc3)o2)c1	-7%	?	7	33	4%
Oc1ccc(Cl)cc1CNc1ccc(Br)cn1	-39%	-14%	45*	111*	1%
CO[C@@H]1C=CO[C@]2(C)Oc3c(C)c(O)c4c(O)c(c(C=NN5CCN(C)CC5)c(O)c4c3C2=O)NC(=O)C(C)=CC=C[C@H](C)[C@H](O)[C@H](C)[C@H](O)[C@H](C)[C@H](OC(C)=O)[C@H]1C	.	-25%[21.7 µM]	.	.	.
C[C@@H]1C[C@](C)(C(=O)c2ccc3c(c2)OCO3)C=C1c1ccc2c(c1)OCO2	.	0%	.	.	.
CCn1c2ccccc2c2cc(NC(=O)c3cccc(OC)c3)ccc21	-14%	-2%	20*	95*	12%
COc1cccc(Cn2c(=O)c(-c3cccs3)nc3cnc(OC)nc32)c1	.	-3%	.	.	.
COc1cccc(OC)c1C(=O)NC(C)CCc1ccccc1 (centres undefined)	-146%	0%	1	.	-3%
SMILES	NS1 inh	FBPA Giardia inh	CHX counter	Shiga toxin inh	LmPK inh
Cc1cc(N/N=C/c2ccc(O)cc2O)nc(-c2ccccc2O)n1	13%	11%	59*	+	-3%
O=c1c(CCc2ccccc2)nc2cnc(N3CCOCC3)nc2n1C[C@H]1CCCO1	.	0%	.	.	.
Cc1ccccc1NC(=O)/C(C#N)=C\c1ccsc1	-4%	7%	28*	56	-2%
COc1ccc(C(=O)Nc2ccc(OCC(=O)N3CCOCC3)cc2)c(OC)c1OC	?	2%	21*	16	4%
Cc1ccc(C(=O)Nc2ccc(N3CCN(C)CC3)cc2)c(Cl)c1	8%	-7%	42*	62*	-4%
O=C(c1ccccc1Cl)N(Cc1ccc(Br)cc1)N1C(=O)CCC1=O	-3%	0%	-1	-14	0%
COc1ccc(NS(=O)(=O)c2cc(NC(=O)c3ccc(=O)[nH]c3)ccc2N2CCCC2)cc1	3%	.	-1	21	0%
CC1=NN(C(=O)c2ccc(Br)cc2)C(O)(C(F)(F)OC(F)(F)F)C1 (centres undefined)	-14%	5%	17*	29	0%
Cc1cccc(NC2=C(NCCO)C(=O)c3ccccc3C2=O)c1	-23%	?	2	25	-19%
Nc1ncnc2c1cnn2-c1ccccc1	-12%	0%	29*	91*!	3%
CCOc1ccc2nc(SCc3ccc(C(=O)OC)o3)[nH]c2c1	-6%	-10%	28*	44*	0%
O=C(CCS(=O)(=O)c1ccc(Cl)cc1)NCCN1C(=O)S/C(=C\c2ccccc2F)C1=O	-1%	3%	34*	67*	1%
C=Cc1cccc(NC(=O)COc2ccccc2)c1	-18%	-5%	35*	41	-1%
CC[C@H](NC(=O)[C@H](CCCN=C(N)N)NC(=O)[C@H](Cc1c[nH]c2ccccc12)NC(=O)[C@@H](N)CS)C(=O)N[C@@H](CCCN=C(N)N)C(=O)N[C@@H](Cc1ccc(O)cc1)C(N)=O	.	-3%	-9	3	.
O=C(Nc1nc2cc3c(cc2s1)OCCO3)c1cccs1	-45%	-4%	27*	13	?
Cc1ccccc1C1=NCC(=O)N(CC(=O)NCc2ccco2)c2sc3c(c21)CCCC3	-46%	1%	15*	33	2%
COc1cccc(CS(=O)(=O)c2nnnn2-c2ccccc2)c1	.	-6%	.	.	.
CCCCC[C@H](O)/C=C/[C@@H]1[C@@H](C/C=C\CCCC(=O)O)[C@H](O)C[C@H]1O	.	-1%	.	.	.
O=C1c2ccccc2NC(c2ccco2)N1/N=C/c1ccco1 (centres undefined)	5%	-8%	32*	71	-3%
C/C(CCc1ccc2c(c1)OCO2)=N\NC(=O)c1ccc(C)cc1C	3%	-7%	39*	77*	2%
COc1ccc(NC(=O)Nc2cccc3ccccc23)cc1S(N)(=O)=O	7%	-1%	-3	-9	3%
Cc1ccc(OCC(=O)N/N=C/c2cccc3cccnc23)cc1	-64%	.	-1	-33	-6%
Cc1nc(-c2ccc([N+](=O)[O-])cc2)nc2[nH]ccc(=O)c12	-2%	-26%	30*	36	-6%
Cn1cccc1C(=O)OCC(=O)Nc1ccc2c(c1)OCO2	4%	-1%	33*	64*	17%
Cc1ccc(C(=O)C(C)OC(=O)Cn2c(C)csc2=O)cc1 (centres undefined)	10%	.	1	3	-5%
COc1cccc(C(=O)Nc2cnn(C(C)C)c2)c1	.	-14%	32*	94*	0%
CC1=C(C(N)=O)C(c2ccccn2)n2nc(SCc3ccccc3)nc2N1 (centres undefined)	4%	1%	1	39	8%
